Hits are enriched below; roughly 12% of the tested compounds scored in any of these assays.
JMJD2A Tudor inh – inhibitors of human JMJD2A Tudor domain; actives 4.4% (n = 390,000); AID 504339; AlphaScreen JMJD2A-Tudor / H3K4me3 peptide binding; O75164; Potency, µM (doses to about 114 µM), most hits filed as inhibitors; further: nearly all actives have a fitted effect of over 50% in size
Target sequence (O75164 whole entry, looked up, the tested form may be a part): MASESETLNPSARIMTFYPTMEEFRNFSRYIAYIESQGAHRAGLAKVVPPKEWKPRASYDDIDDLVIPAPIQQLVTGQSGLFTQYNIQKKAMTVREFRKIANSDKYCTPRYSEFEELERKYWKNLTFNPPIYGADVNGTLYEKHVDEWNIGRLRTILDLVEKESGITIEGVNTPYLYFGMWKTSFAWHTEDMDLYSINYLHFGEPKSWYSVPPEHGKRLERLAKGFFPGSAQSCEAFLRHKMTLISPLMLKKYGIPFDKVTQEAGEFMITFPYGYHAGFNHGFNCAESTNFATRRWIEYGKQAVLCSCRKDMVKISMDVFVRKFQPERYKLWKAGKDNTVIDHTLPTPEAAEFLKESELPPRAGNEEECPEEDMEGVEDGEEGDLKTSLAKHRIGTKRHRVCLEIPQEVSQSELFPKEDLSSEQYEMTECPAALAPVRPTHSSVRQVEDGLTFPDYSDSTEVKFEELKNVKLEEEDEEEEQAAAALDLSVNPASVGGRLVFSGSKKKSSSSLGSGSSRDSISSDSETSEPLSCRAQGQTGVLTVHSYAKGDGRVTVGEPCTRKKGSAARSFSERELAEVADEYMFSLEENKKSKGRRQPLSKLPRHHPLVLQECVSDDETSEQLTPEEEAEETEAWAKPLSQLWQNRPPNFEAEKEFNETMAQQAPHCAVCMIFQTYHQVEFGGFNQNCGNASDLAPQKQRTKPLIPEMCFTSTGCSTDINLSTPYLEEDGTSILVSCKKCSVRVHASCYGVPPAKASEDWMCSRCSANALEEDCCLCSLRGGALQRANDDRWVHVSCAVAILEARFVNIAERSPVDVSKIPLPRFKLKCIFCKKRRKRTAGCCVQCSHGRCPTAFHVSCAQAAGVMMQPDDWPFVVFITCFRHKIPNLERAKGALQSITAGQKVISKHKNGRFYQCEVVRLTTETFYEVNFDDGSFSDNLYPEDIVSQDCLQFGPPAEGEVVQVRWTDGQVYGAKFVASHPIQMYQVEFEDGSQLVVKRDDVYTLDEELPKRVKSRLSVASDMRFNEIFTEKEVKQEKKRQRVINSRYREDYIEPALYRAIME
G9a block – G9a (human) methyltransferase inhibition; Potency, µM (highest dose often 102 µM), actives largely listed as inhibitors; actives 8.8% (n = 350,000); G9a H3K9 monomethylation, AlphaScreen, 2 h; further: nearly all actives have a fitted effect of over 75% in size
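AlphaScreen detection with an anti-monomethyl H3K9 antibody quantified product after a 2 h room-temperature reaction containing 500 nM biotinylated H3K9 peptide, 20 µM SAM and 20 nM enzyme, which had been preincubated 15 min with compound.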
PLK1 PBD block – PLK1 (human) polo-box domain binding inhibition; P53350; Plk1 PBD binding of FITC phosphopeptide, fluorescence polarization; Potency, µM, usual class: inhibitors; actives 2.8% (n = 360,000); AID 720504; further: series mostly up to about 57 µM; nearly all actives have a fitted effect of over 65% in size
Sfp inh – blocks B. subtilis Sfp PPTase activity; Potency, µM, most hits filed as inhibitors; actives 3.5% (n = 310,000); Biochemical Sfp PPTase activity, qHTS; Q9F4F7;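 further: the enzyme is Sfp with the accession as filed and its product quenches rhodamine fluorescence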
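Reaction rates are the 30-min fluorescence difference (ex 525, em 598 nm) in wells containing 15 nM Sfp, 5 uM rhodamine-CoA and 12.5 uM BHQ-2-YbbR at pH 7.6 with 10 mM MgCl2.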
HP1b chromo inh – inhibitors of HP1-beta chromodomain binding to methylated histone tails | AlphaScreen HP1-beta / biotin-H3K9me3 peptide binding | actives 0.56% (n = 390,000) | P83916 | Potency, µM (series often up to 114 µM), actives largely listed as inhibitors; further: nearly all actives have a fitted effect of over 70% in size
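AlphaScreen: HP1-beta (50 nM) preformed 30 min with biotin-H3(1-18)K9me3 peptide (50 nM) in PBS pH 7.4, 0.01% Tween-20. Compound added for 30 min at RT, then streptavidin donor/nickel chelate acceptor beads (10 ug/mL) for 30 min.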
BAZ2B inh – blocks human BAZ2B; actives 4.4% (n = 360,000); AID 504333; AlphaScreen BAZ2B-H3K14Ac peptide displacement; Potency, µM (highest dose often 114 µM), hits mostly inhibitors; further: nearly all actives have a fitted effect of over 60% in size
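BAZ2B 50 nM plus b-H3(5-23)K14Ac 50 nM, PBS pH 7.4/0.01% Tween-20, 30 min RT; compound added (max 110 uM), 30 min RT; streptavidin donor/Ni-chelate acceptor beads 10 ug/mL final, 20 min dark; AlphaScreen read.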
Of the large screens only hits and unclear results are named; the others gave an inactive call. The call rests on the fitted dose curve; in most records, active means well fitted curve in the direction sought with a large enough effect; inconclusive means small, poorly fitted or top-dose-only effect, or another doubt; inactive means no such curve, though single readings can be large; an effect the other way counts as inactive or inconclusive.

COc1ccccc1CNC(=O)C(NS(=O)(=O)c1ccc2c(c1)CCN2C(C)=O)C(C)C (stereo not given)	none (no result: PLK1 PBD block, Sfp inh, BAZ2B inh)
CCc1c(O)cc(=O)n(-c2ccccc2)c1-c1ccccc1	G9a block inconclusive, BAZ2B inh 56µM
O=C(CCCNC(=O)c1ccc(Cl)cc1)Nc1ccc(S(=O)(=O)Nc2ncccn2)cc1	PLK1 PBD block 27µM (no result: G9a block)
COc1ccc(C(CCN2CCCC(C)C2)c2c(OC)cc(OC)c3c(C)cc(=O)oc23)cc1 (stereo not given)	none
O=[N+]([O-])c1ccc(-c2ccc(/C=N/n3cnnc3)o2)c(Br)c1	JMJD2A Tudor inh inconclusive, G9a block 50µM, BAZ2B inh inconclusive
O=C(c1ccc(Cl)nc1)c1cccs1	none
CCOc1ccc(NC(=S)NCc2ccc3[nH]c(C)cc3c2)cc1	JMJD2A Tudor inh 50µM, G9a block inconclusive (no result: BAZ2B inh)
CCc1ccc(Oc2nc3c(C)cccn3c(=O)c2/C=C(\C#N)c2nc3ccccc3s2)cc1	none (no result: PLK1 PBD block, Sfp inh)
CCc1ccccc1NC(=O)Nc1cc(C(=O)NCc2ccc(C(C)C)cc2)ccc1N1CCCC1	none (no result: PLK1 PBD block, Sfp inh)
Cn1c(CCNC(=O)OC(C)(C)C)n[nH]c1=S	JMJD2A Tudor inh 40µM, G9a block inconclusive
Cc1ccc(NC(=O)c2c(C)oc3ncn(C)c(=O)c23)cc1F	none (no result: PLK1 PBD block, Sfp inh)
O=C(CNC(=O)c1ccco1)OCC(=O)c1ccc(Cl)cc1	none
Nc1ccc2nc(SCC(=O)c3ccccc3)sc2c1	G9a block 45µM, BAZ2B inh inconclusive
COc1ccc2[nH]cc(CCNc3ncnc4ccc(-c5ccc6c(c5)OCO6)cc34)c2c1	none (no result: JMJD2A Tudor inh, PLK1 PBD block, HP1b chromo inh, BAZ2B inh)
O=S1c2ccccc2Oc2ccccc21	none (no result: G9a block, Sfp inh, BAZ2B inh)
CN(C)CCCNc1nc2sc3c(c2c(=O)n1CCc1ccccc1)CCCCC3	JMJD2A Tudor inh inconclusive, G9a block 45µM, HP1b chromo inh inconclusive, BAZ2B inh inconclusive
Oc1ccc(N2CCN(c3nnnn3-c3ccccc3)CC2)cc1	G9a block 25µM, Sfp inh 56µM, HP1b chromo inh inconclusive (no result: BAZ2B inh)
C/C=C/C(=O)OCC(=O)Nc1ccc(OC)c(OC)c1	BAZ2B inh 50.1µM
O=C1c2ccccc2CC1Sc1nnc(-c2ccccn2)o1 (stereo not given)	G9a block inconclusive, PLK1 PBD block 24µM, Sfp inh inconclusive
CC(=O)N(c1ccccc1)C1SC(=O)N(c2ccccc2)C1=O (stereo not given)	PLK1 PBD block 21µM (no result: BAZ2B inh)
Cc1[nH]n(-c2ccc(Cl)cc2)c(=O)c1N=Nc1cccnc1	none
Cc1onc(-c2c(F)cccc2Cl)c1C(=O)O/N=C(\N)c1ccc([N+](=O)[O-])o1	G9a block 39.8µM, BAZ2B inh inconclusive
FC(F)(F)c1ccc(/C=N/N2CCN(Cc3ccccc3)CC2)cc1	JMJD2A Tudor inh inconclusive, G9a block inconclusive, HP1b chromo inh inconclusive, BAZ2B inh inconclusive
COc1cc(CNCCc2ccccc2)ccc1OCc1ccc(Cl)nc1	none
CCCCN(CC)Cc1c(O)ccc2c(-c3ccccc3)cc(=O)oc12	G9a block inconclusive, PLK1 PBD block 27µM
CCOC(=O)c1sc(NC(=O)CCN2C(=O)C3CCCCC3C2=O)cc1C (stereo not given)	none (no result: Sfp inh)
Cc1c(S(=O)(=O)NC2CCCCC2)c(=O)n(C)c(=O)n1C	none (no result: Sfp inh)
CC1=Nn2c(nnc2-c2ccco2)SC1	Sfp inh 56µM
CCc1ccc(C(=O)c2cn(CC(=O)Nc3ccc4c(c3)OCO4)c3cc(OC)c(OC)cc3c2=O)cc1	BAZ2B inh 79.4µM (no result: PLK1 PBD block, Sfp inh)
Cc1cc(S(=O)(=O)NCC(C)C)ccc1OCC(=O)NCc1ccccn1	JMJD2A Tudor inh 22µM, G9a block inconclusive, BAZ2B inh inconclusive
COc1ccc(CCNC(=O)c2cc(-c3ccc(Cl)cc3)on2)cc1OC	none (no result: PLK1 PBD block, Sfp inh)
OC[C@H]1OC(O)[C@H](O)[C@@H](O)[C@@H]1O (stereo not given in full)	none (no result: JMJD2A Tudor inh, G9a block, PLK1 PBD block, HP1b chromo inh, BAZ2B inh)
CNc1ccccc1C(=O)OCC(=O)N1CCc2ccccc2C1	none (no result: JMJD2A Tudor inh, G9a block, Sfp inh, HP1b chromo inh, BAZ2B inh)
CCCSc1nsc(SCCC)c1C(N)=O	G9a block 40µM
Cc1ccc(NC(=O)CN2C(=O)c3ccccc3Sc3ncccc32)c(C)c1	none (no result: PLK1 PBD block, Sfp inh)
OCCOCCN1CCN(Cc2cccc(Oc3ccccc3)c2)CC1	none (no result: JMJD2A Tudor inh, G9a block, PLK1 PBD block, HP1b chromo inh, BAZ2B inh)
CCn1c(-c2cc(C3CC3)nc3ccccc23)n[nH]c1=S	JMJD2A Tudor inh 50µM, G9a block 2.2µM
COc1cc(NC(=O)Nc2nnc(N3CCCCCC3)s2)cc(OC)c1	G9a block inconclusive (no result: PLK1 PBD block, Sfp inh)
CCOc1ccc(C(=O)Nc2cc(-c3nc4ccccc4[nH]3)ccc2C)cc1[N+](=O)[O-]	none
COc1cc(C(=O)Nc2ccc(OCc3cc(=O)n4cccc(C)c4n3)cc2)cc(OC)c1OC	none (no result: PLK1 PBD block, Sfp inh)
COc1cccc(OC)c1OCCCCCc1c(C)n[nH]c1C	G9a block 50.1µM
O=C(Nc1nccs1)[C@@H]1CCCN1S(=O)(=O)c1ccccc1F	G9a block 40µM (no result: Sfp inh)
CC1CCN(C(=O)CCNS(=O)(=O)c2ccc3c(c2)c(=O)n(C)c(=O)n3C)CC1	none
CCOc1ccc(CN(C)c2nc(-c3cccnc3)nc3ccccc23)cc1OC	JMJD2A Tudor inh inconclusive, G9a block inconclusive, BAZ2B inh 35µM
COc1ccc(C(C[N+](=O)[O-])c2c(C)[nH]n(-c3ccccc3)c2=O)cc1 (stereo not given)	JMJD2A Tudor inh 89µM, PLK1 PBD block 24µM, Sfp inh 40µM, HP1b chromo inh inconclusive
O=C(Nc1nc(-c2ccccn2)cs1)c1ccco1	JMJD2A Tudor inh 56.2µM, G9a block 20µM, PLK1 PBD block inconclusive, BAZ2B inh 7.94µM
CCOc1ccc(N/C=C/C(=O)c2ccccc2)c([N+](=O)[O-])c1	JMJD2A Tudor inh inconclusive, G9a block 8.9µM, HP1b chromo inh inconclusive, BAZ2B inh inconclusive
